According to ChEMBL document CHEMBL3988442, “University of Dundee, Small-Polar-MMV Screening Library” (2021):
About 13,000 (27%) of roughly 48,000 compounds showed an effect of 50% or more. This is one part of the list.

Test system: Wolbachia pipientis
Experiment: Anti-Wolbachia Cell-Based Screen
Assay type: functional
Set-up: scale not given: in the data most compounds retested in dose-response had high values
Settings: 5 µM

In order of falling “Percent Effect” value:
1. CNC(=O)c1cnn2c(C3CCCN3C)ccnc12 (stereo not drawn)  176.6%
2. COc1cc(C(=O)N2CC3(CCNCC3)c3cc(Cl)ccc32)ccn1.O=C(O)C(F)(F)F.O=C(O)C(F)(F)F  123.4%
3. O=C(O)C(F)(F)F.O=C(O)C(F)(F)F.O=C(c1ccncc1)N1CC2(CCNCC2)c2cc(Cl)ccc21  113.8%
4. CNC(=O)c1cnn2c(C3CCCN3)ccnc12 (stereo not drawn)  113.8%
5. FC(F)(F)c1nc(NC2CCCCC2)c2ccccc2n1  111.5%
6. O=S(=O)(C1CC1)N1CCCn2nnc(Cn3cccc3)c2C1  109%
7. Cc1ccc(C(=O)N2CC3(CCNCC3)c3cc(Cl)ccc32)cn1.O=C(O)C(F)(F)F.O=C(O)C(F)(F)F  107.7%
8. O=C(O)C(F)(F)F.O=C(c1ccco1)N1CC2(CCNCC2)c2cc(Cl)ccc21  104.6%
9. CNc1nc(C)c(C(=O)N2CCC(C(O)Cc3ccccc3)CC2)s1 (stereo not drawn)  102.6%
10. CCS(=O)(=O)N1CCCn2nnc(Cn3cccc3)c2C1  97.66%
11. CCNc1nc(C)c(C(=O)N2CCC(C(O)Cc3ccccc3)CC2)s1 (stereo not drawn)  94.25%
12. Cc1oc(C(=O)Nc2cccc(Cl)c2C)cc1S(N)(=O)=O  64.05%
13. CCc1nc(C)c(CN2CCOC(Cc3ccccc3Cl)C2)[nH]1 (stereo not drawn)  16.37%
14. COC(=O)COc1cccc(NS(=O)(=O)c2cc(C(=O)O)cs2)c1  15.7%
15. O=C(Nc1ccc(-c2ccco2)cc1)C1CCCN(Cc2ccon2)C1 (stereo not drawn)  13.81%
16. O=C(c1ccc(Cl)cc1)N1CCCn2nnc(Cn3cccn3)c2C1  10.27%
17. CNC(=O)c1cc2c(nc1NC(C)C)CCNCC2  9.833%
18. COCCOc1ccc(-c2noc([C@@H]3CCCN3)n2)cn1  7.967%
19. COCC(=O)NC(c1ccc(Cl)cc1)C(F)(F)F (stereo not drawn)  5.635%
20. CCOC(=O)N1CCN(C(=O)c2sc(-c3ccccc3F)nc2C)CC1  4.725%
21. COc1ccnc(N2CCN(C(=O)c3cnn(C)c3C3CC3)CC2)n1  4.417%
22. CCS(=O)(=O)N1Cc2c(Cn3cccc3)nn(C(C)C)c2C1  3.857%
23. C1CCN(Cc2nnn3c2CN(CC2CC2)CCC3)C1  3.513%
24. CC(C)CS(=O)(=O)CCNC(=O)Nc1cccc2ncccc12  3.388%
25. CN(C)C(=O)N1CC2(CCNCC2)c2cc(F)ccc21.O=C(O)C(F)(F)F  2.852%
26. CC(C)C(Nc1nc(C(F)(F)F)nc2ccccc12)C(=O)O (stereo not drawn)  2.163%
27. Cc1nn(-c2ccc(F)cc2)c2[nH]nc(N)c12  1.976%
28. FC(F)(F)c1nc(NC2CCCC2)c2ccccc2n1  1.763%
29. CNC(=O)[C@@H](C1CCCCC1)N1CCC[C@H]1C(=O)NCCN1CCCC1.Cl.Cl  1.393%
30. CCCc1cncnc1N1CCC(NCCc2ccc(O)cc2)CC1  1.389%
31. COCCC1(CO)CCCN(Cc2cc(C(F)(F)F)ccc2F)C1 (stereo not drawn)  0.6502%
32. CN(C)Cc1cc(-c2nccn2CCn2cccn2)ccc1O  -0.09991%
33. CNc1nc(C)c(C(=O)N2CCCCC2CCc2ccccc2)s1 (stereo not drawn)  -0.1409%
34. Nc1cc2c(nn1)CCN(C(=O)Cc1ccc3c(c1)CCCC3)C2  -1.547%
35. Cc1ccc(N2CCN(Cc3ccccc3)C3(CCNCC3)C2=O)cn1.O=C(O)C(F)(F)F  -1.603%
36. Cc1c(Cl)cccc1NC(=O)N1CCC2(CC1)NC(=O)CC2C(=O)O (stereo not drawn)  -2.177%
37. Cc1cccnc1CN(C)C(C(=O)O)c1ccc(-n2cccn2)cc1 (stereo not drawn)  -2.38%
38. O=C(C1CC1)N1CC2(CCNCC2)c2cc(F)ccc21.O=C(O)C(F)(F)F  -3.609%
39. O=C(O)C(F)(F)F.O=C(c1ccco1)N1CCCC2(CN(Cc3ccc(F)cc3)CCO2)C1 (stereo not drawn)  -3.961%
40. Cc1ccc(C(=O)N2CC3(CCCCC3)c3cc(C(=O)O)ccc32)cn1.O=C(O)C(F)(F)F  -4.08%
41. O=C(O)C(F)(F)F.O=C(c1cccc(Cl)c1)N1CCCC2(CCCNC2)C1 (stereo not drawn)  -4.426%
42. Cc1c(Cl)cccc1NC(=O)CN(Cc1cccnc1)C(C)C  -4.468%
43. CCN(CC)C(=O)c1cc(C2CCCN2C)ccn1.O=CO (stereo not drawn)  -4.853%
44. COc1nc2c(cc1C(=O)NCCCc1csc(N)n1)CCC2  -5.437%
45. Cn1cc(NC(=O)N2CCC(CN3CCCC3)CC2)ccc1=O  -5.518%
46. Cc1cc(C(=O)Nc2ccc(N3CCCC3)cn2)ccc1-n1cncn1  -6.985%
47. O=C(O)C(F)(F)F.c1ccc(CN2CCCn3nnc(Cn4cccc4)c3C2)nc1  -7.39%
48. CC1CCCN(C(=O)c2ncncc2Cl)C1 (stereo not drawn)  -8.48%
49. CCn1cc2c(n1)C(COC)CN(C(=O)COc1ccccc1)C2 (stereo not drawn)  -10.51%
50. CCC(O)C1CCN(C(=O)Nc2nc(-c3ccccc3)ns2)CC1 (stereo not drawn)  -13.79%
51. CCNc1nc(C)c(C(=O)N2CCN(c3ncccc3C)CC2)s1  -16.27%
52. CCN(CC1CCOC1)S(=O)(=O)Cc1cc(Cl)ccc1OC (stereo not drawn)  -20.98%
53. CCN(Cc1ccoc1)C(=O)c1cc(S(N)(=O)=O)c(C)o1  -22.47%
